# In the library only some 2.3% were active in any assay of this set; here they are far more common.
# Beta2AR agonist – agonists of human beta-2 adrenergic receptor inducing internalization. P07550. Am2.2-beta2AR cells, FAP receptor internalization, flow cytometry. response, % (no concentration beside the values). 340,000 tested, 0.43% active. AID 504454;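 active = response above a set limit, near 3 SD of response in nonfluorescent compounds, cut at about 42% in these data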
# Exocytosis inh – blocks lytic granule exocytosis; TALL-104 LAMP-1 surface exposure, flow cytometry; cells stimulated with thapsigargin and PMA; inhibition, % at 10 µM; 360,000 tested, 0.66% active; AID 651702;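 active = inhibition above about 55%, limit read from the data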
# ABHD5-PLIN5 inh – ABHD5-PLIN5 protein interaction inhibition; Split G. princeps luciferase complementation, luminescence, 4 h; Q00G26+Q8WTS1; inhibition, % at 4 µM; 360,000 tested, 0.78% active;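 active = inhibition above the mean inhibition across every tested compound plus 3 SD, cut at about 22% in these data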;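 note: 0% = DMSO only wells and the 100% control is not disclosed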
# Target sequence (Q00G26 whole entry, looked up): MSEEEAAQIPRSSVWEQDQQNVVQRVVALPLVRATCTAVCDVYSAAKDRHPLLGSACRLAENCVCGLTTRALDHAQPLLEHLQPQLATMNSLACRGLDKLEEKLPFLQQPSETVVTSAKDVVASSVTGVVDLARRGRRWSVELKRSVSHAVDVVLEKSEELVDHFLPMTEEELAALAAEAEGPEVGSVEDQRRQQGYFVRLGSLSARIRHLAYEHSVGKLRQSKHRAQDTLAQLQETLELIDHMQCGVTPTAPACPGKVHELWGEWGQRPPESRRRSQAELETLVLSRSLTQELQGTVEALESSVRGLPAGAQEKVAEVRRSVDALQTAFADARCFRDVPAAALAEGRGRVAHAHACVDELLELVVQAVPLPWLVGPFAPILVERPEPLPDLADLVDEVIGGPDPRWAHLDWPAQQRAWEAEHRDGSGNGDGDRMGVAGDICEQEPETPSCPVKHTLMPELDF
# Target sequence (Q8WTS1 whole entry, looked up): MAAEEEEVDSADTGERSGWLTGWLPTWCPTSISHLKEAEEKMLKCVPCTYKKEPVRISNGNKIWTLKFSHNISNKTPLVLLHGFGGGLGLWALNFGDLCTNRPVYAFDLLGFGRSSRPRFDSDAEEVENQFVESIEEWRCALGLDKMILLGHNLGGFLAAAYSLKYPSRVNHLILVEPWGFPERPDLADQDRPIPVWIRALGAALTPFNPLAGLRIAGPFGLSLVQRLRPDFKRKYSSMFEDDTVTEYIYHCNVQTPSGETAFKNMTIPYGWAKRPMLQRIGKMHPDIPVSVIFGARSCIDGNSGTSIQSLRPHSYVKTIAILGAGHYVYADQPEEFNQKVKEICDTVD
# NTR1 agonist – activates human neurotensin receptor 1 | 330,000 tested, 0.17% active | NTR1-U2OS beta-arrestin-GFP spot imaging, agonist mode | activation, % at 20 µM | P30989 | AID 493036;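 active = activation at or above 40% of the spot to cytoplasm intensity ratio, with at least 20 cells analyzed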;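 note: 0% = DMSO without peptide and 100% = 100 nM NTR1 peptide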
# HTR2A ag – activates the mouse 5-HT2A serotonin receptor; 360,000 tested, 0.66% active; activation, % at 7.6 µM; P35363; CHO-K1 mHTR2A beta-arrestin complementation, luminescence; percent of 30 µM serotonin response; AID 624169;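 active = activation above a run cutoff, the mean activation of all tested compounds plus 3 SD, cut at about 14% in these data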;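 note: 0% = plate median of compound wells and 100% = 30 µM serotonin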
# NTR1 ag conf – confirmation of agonists of human NTR1. shares compounds with NTR1 agonist. 480 tested, 38% active. NTR1-U2OS beta-arrestin-GFP translocation imaging. activation, % at 20 µM. AID 504550;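 active = mean activation at 20 µM of at least 40%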;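 note: 0% = DMSO without peptide and 100% = 100 nM NTR1 peptide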
# Active calls of the source: *; . = no result given.
SMILES,Beta2AR agonist,Exocytosis inh,ABHD5-PLIN5 inh,NTR1 agonist,HTR2A ag,NTR1 ag conf
CN(C)CCCN(Cc1ccccc1)C(=S)Nc1cccc(C(F)(F)F)c1,16.7,13.2,8.8,-0.1,-3.4,.
O=C1c2[nH]nc(-c3ccccc3O)c2C(c2cccc(Cl)c2)N1Cc1ccco1 (stereo not drawn),15.9,9.3,4.0,46.5*,14.8*,9.8
COc1cccc(C(c2sc3nc(C)nn3c2O)N2CCc3ccccc3C2)c1 (stereo not drawn),-10.6,-1.1,-0.9,-0.9,-7.3,.
CCOC(=O)c1cc(-c2ccccc2)sc1NC(=O)C(C)Sc1nnc(N)s1 (stereo not drawn),-15.4,6.3,-0.9,43.5*,-4.0,25.4
CC(CCc1ccccc1)NC(=O)COC(=O)c1ccc(S(C)(=O)=O)c([N+](=O)[O-])c1 (stereo not drawn),29.8,26.9,6.5,42.3*,-4.9,78.7*
COc1ccc(CC(=O)Nc2cccc(-c3nnc(-c4cccc(C)c4)o3)c2)cc1OC,16.8,21.9,-0.3,40.7*,7.9,57.8*
CC/C(=N\NC(N)=O)c1ccc(OC(F)F)cc1,12.6,0.1,1.5,2.1,2.8,.
O=C(CSc1nnc(CNC(=O)C23CC4CC(CC(C4)C2)C3)n1-c1ccccc1)Nc1ccccc1,-8.2,0.3,1.9,2.3,1.5,.
O=C(N[C@@H](Cc1ccccc1)C(=O)OCc1ccccc1)c1nc[nH]c1C(=O)N1CCc2ccccc2C1,29.9,10.6,-6.7,48.1*,2.8,10.2
Cc1ccc(S(=O)(=O)Oc2ccc3c(c2)O/C(=C\c2cccnc2)C3=O)cc1,7.4,-1.4,8.7,43.2*,-1.0,32.9
COc1ccc(N2C(=O)CC(Sc3nccc(C)n3)C2=O)c(OC)c1 (stereo not drawn),.,6.2,-4.3,.,-1.8,.
Cc1ccc(-c2nc(-c3ccc(Cl)cc3)sc2CC(=O)O)c(C)c1,4.5,0.0,-10.2,2.9,0.6,.
CCOc1ccc(Br)cc1S(=O)(=O)Nc1cccc(S(=O)(=O)NC2=NCCC2)c1,3.5,-1.7,3.3,1.0,4.4,.
C=C1C(=O)OC2C=C(CO)CCC=C(CO)CC(OC(=O)C(C)C)C12 (stereo not drawn),3.3,19.1,20.6,.,0.1,.
Cc1ccc2c(CN(C)Cc3ccc(Cl)cc3)cc(=O)oc2c1,1.6,30.3,4.7,10.5,-7.5,.
COc1ccc(CNCC(O)COc2ccc(C(C)(C)c3ccccc3)cc2)cc1 (stereo not drawn),14.1,1.7,-8.5,49.7*,-1.4,6.3
O=c1/c(=C\c2cccc(O)c2)sc2nc(-c3ccccc3)c(-c3ccccc3)n12,12.6,2.3,.,46.5*,.,41.5*
CCCCCc1c2c(cc(O)c1C(=O)O)OC(=O)c1cc(C(=O)CCCC)c(OC)cc1O2,7.0,-2.8,1.2,47.8*,5.3,11.9
COc1ccc(-c2cn[nH]c2-c2ccc(OCc3ccccc3)cc2O)cc1,14.6,-1.0,-3.8,29.7,2.2,.
Cc1ccc(/C=N/n2c(C)cc(C)c(C#N)c2=O)cc1,-13.7,-8.5,4.7,-0.1,-2.3,.
O=C(NNC(=O)c1ccccc1-c1ccccc1C(=O)O)c1ccccc1,2.8,0.7,7.8,-0.1,3.0,.
COc1cc2c3nnc(-c4ccc(F)cc4)c-3cn(Cc3cccc(F)c3)c2cc1OC,-73.3,-2.1,0.6,64.8*,7.6,70.8*
Cn1c(=O)c2cc(NC(=O)CCc3cccnc3)ccc2n1Cc1cccc(C(F)(F)F)c1,.,6.7,-4.2,.,3.4,.
Cc1cccc(OCC(=O)NCC(=O)N/N=C/c2ccc(O)cc2O)c1,10.6,5.4,3.7,40.3*,0.8,29.8
CCOC(=O)c1cc2c(=O)n3cccc(C)c3nc2n(Cc2ccco2)c1=NC(=O)c1ccc(C)cc1,-6.4,0.9,-6.6,.,0.4,.
SMILES,Beta2AR agonist,Exocytosis inh,ABHD5-PLIN5 inh,NTR1 agonist,HTR2A ag,NTR1 ag conf
CC(CCc1ccccc1)NC(=O)Cn1cccc1C(=O)c1ccccc1 (stereo not drawn),-1.6,-15.7,0.5,0.3,-1.7,.
COc1ccc([C@H]2Oc3cc(O)cc(O)c3C(=O)C2[C@@H]2C(=O)c3c(O)cc(O)cc3O[C@@H]2c2ccc(OC)cc2)cc1 (stereo partly drawn),.,.,.,50.4*,.,8.7
CC1=C(C(=O)OC2CCCCCCC2)C(c2cc3c(cc2Br)OCO3)CC(=O)N1 (stereo not drawn),3.7,10.6,-1.9,44.4*,0.3,42.2*
O=C(CN1CCC(C(=O)c2ccc(F)cc2)CC1)Nc1ccccc1Cl,5.9,5.0,-8.3,-0.2,-7.2,.
C[C@@]12CCC3[C@@](CCC4[C@@]3(C)CCC[C@@]4(C)C(=O)NC3CCCCC3)(CC1=O)C2 (stereo partly drawn),-11.1,8.1,2.0,2.1,4.2,.
Cc1c(Cl)cccc1NC(CC(=O)c1ccccc1)C(=O)OCC(=O)c1cccs1 (stereo not drawn),-0.5,0.7,13.5,2.3,1.6,.
CCCOc1ccc(/C(CC)=N/NC(=O)C2(C)CC2(Br)Br)cc1 (stereo not drawn),2.5,-2.1,-6.5,42.0*,-1.4,23.5
CC(C)C(=O)c1cc2c(cc1NC(=O)c1ccccc1)OCCO2,-13.8,2.6,-4.9,9.8,1.9,.
O=C(/C=C\c1ccccc1)NCC(=O)N/N=C/c1ccc(O)cc1O,4.9,-1.3,0.4,66.3*,4.9,55.1*
C[C@H](CO)N1C[C@H](C)[C@@H](CN(C)S(=O)(=O)c2ccccc2)Oc2c(NC(=O)Nc3ccccc3)cccc2C1=O,1.0,0.3,0.2,0.2,-1.3,.
C[C@H]1C=CC(=O)O[C@H]1c1ccccc1,10.2,-2.5,10.0,40.9*,11.9,37.1
N#CCN=C(c1ccccc1)c1ccccc1,-3.3,-3.7,-2.4,1.2,-4.3,.
CCCCNc1c(-c2cccc(-c3cc(C(C)=O)cs3)c2)nc2ccc(C)cn12,29.2,-7.8,-0.2,40.6*,10.0,22.4
O=C(CCS(=O)(=O)c1ccccc1)Nc1cccc(-c2nc3ccccc3s2)c1,9.8,37.8,-4.9,48.6*,-0.3,15.1
COc1ccc(CNC(=O)c2n[nH]c3ccccc23)cc1OC,-1.5,0.1,-2.2,-0.5,-3.1,.
COc1ccc2[nH]c3c(N4CCC(O)(c5cccc(C(F)(F)F)c5)CC4)ncnc3c2c1,14.2,54.4,0.1,48.8*,-4.2,8.1
COc1ccc(C(=O)CCN2CCCCCC2)cc1,7.9,0.4,-4.6,3.4,0.0,.
COc1ccc(OC)c(NC(=O)COC(=O)c2c3c(nc4ccccc24)CCCC3)c1,18.5,5.5,10.9,40.7*,-2.5,29.5
